# Reference: PubChem BioAssay
# “And” between values parts separate entries of the source, which are not always exact repeats. Identical values can stand only once. The source made the active and inactive calls.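 How the source made its calls, unless noted: active means compounds whose cell count with miR-34 switched on is under 0.7 times the count with it off; inactive means the rest.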
# Tests used:
# [1] = stimulators of nuclear beta-catenin in C2C12, primary screen, imaging, WNT3A-conditioned medium, mouse C2C12, NPC library (AID 1117326; in the data active means nuclear beta-catenin stimulation mostly above about 4.2%, no sharp cut-off; inactive means mostly below about 10%); conditions: stronger effect = higher value
# [2] = stimulators of insulin release from INS-1E, primary screen, cell-based, 5 mM glucose, NPC library (AID 1117329;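 active means compound raises insulin release from rat beta cells at 5 mM glucose, no numeric limit stated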); conditions: rat INS-1E insulin secretion, at 10 µM, stronger effect = higher value
# [3] = growth inhibition of GSK3B-pretreated HCT116 cells – cell-based, CellTiter-Glo, 0.2 to 20 µM (AID 1117336;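 active means compounds lowering colon cancer cell viability after pretreatment blocking the GSK3B kinase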); conditions: HCT116 viability after GSK3B inhibitor, at 20 µM, stronger effect = higher value
# [4] = inhibition of endothelial tube formation, primary screen, imaging, VEGF stimulated, CD31 staining, tube area, NPC library (AID 1117340;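 active means compound that reduces growth-factor-driven endothelial tube area in a mixed cell culture, no cutoff stated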); conditions: VEGF-stimulated ADSC/ECFC co-culture, at 10 µM, stronger effect = higher value
# [5] = glucagon-like peptide 1 release enhancers, primary assay, NCI-H716 cell line, NPC library (AID 1117341;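 active means compound raises GLP1 secretion from the human gut endocrine cells, with no numeric limit stated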); conditions: NCI-H716 cells, at 10 µM, stronger effect = higher value
# [6] = HCT116 colon cancer cell growth inhibition, primary screen, CellTiter-Glo luminescence, NPC library (AID 1117342;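 active means compounds that lower survival of HCT116 colon cancer cells in the luminescence readout, no numeric limit stated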); conditions: at 20 µM (top of the series)
# [7] = CellTiter-Glo luminescent readout of SW480 viability loss, NPC library primary (AID 1117343;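 active means compounds that lower viability of the colon cancer cells in the luminescence readout, with no numeric limit stated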); conditions: CellTiter-Glo luminescence; at 20 µM (top of the series)
# [8] = decreased DLD-1 cellular survival, CellTiter-Glo luminescent readout, NPC compound collection, primary HTS (AID 1117346;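 active means compounds that lower survival of DLD-1 colon cancer cells in the luminescence readout, no cutoff given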); conditions: DLD-1 viability, CellTiter-Glo luminescence; at 20 µM (top of the series)
# [9] = molecular target: 6-phosphogluconate dehydrogenase, decarboxylating (Homo sapiens) (UniProt P52209); test: 6PGD enzyme inhibitors, primary screen, biochemical, human, recombinant enzyme, NADPH absorbance (AID 1159550;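 active means at least 20% inhibition of 6-phosphogluconate dehydrogenase activity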); conditions: recombinant 6PGD, NADPH absorbance 341 nm; at 10 µM; stronger effect = higher value
# Sequence of 6-phosphogluconate dehydrogenase, decarboxylating (Homo sapiens) (P52209 whole entry, looked up, the tested form may be a part): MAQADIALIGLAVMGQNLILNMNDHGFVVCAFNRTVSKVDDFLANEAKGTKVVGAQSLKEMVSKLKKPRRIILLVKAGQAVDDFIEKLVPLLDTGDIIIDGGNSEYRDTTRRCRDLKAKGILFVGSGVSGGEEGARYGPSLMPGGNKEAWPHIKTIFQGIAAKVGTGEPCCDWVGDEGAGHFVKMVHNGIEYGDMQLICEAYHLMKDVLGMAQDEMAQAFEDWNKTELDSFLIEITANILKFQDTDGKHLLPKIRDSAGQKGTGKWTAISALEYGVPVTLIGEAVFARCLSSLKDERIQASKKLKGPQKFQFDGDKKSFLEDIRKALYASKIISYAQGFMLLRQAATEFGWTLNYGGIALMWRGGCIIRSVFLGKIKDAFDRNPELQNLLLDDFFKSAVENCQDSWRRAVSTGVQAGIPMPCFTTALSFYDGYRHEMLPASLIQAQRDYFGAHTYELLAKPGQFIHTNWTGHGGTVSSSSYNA
# [10] = molecular target: Mitogen-activated protein kinase 7 (Homo sapiens) (UniProt Q13164); test: ERK5 transactivation activators in reporter cells, primary screen, cell-based, HTS (AID 1508626;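 active means luciferase signal above three times the same-plate solvent-only control wells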;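 further: luciferase driven by Gal4-ERK5 fusion binding five Gal4 sites before minimal TATA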); conditions: HeLa Gal4-ERK5 transactivation, 18 h, at 5 µM, stronger effect = higher value
# Sequence of Mitogen-activated protein kinase 7 (Homo sapiens) (Q13164 whole entry, looked up, the tested form may be a part): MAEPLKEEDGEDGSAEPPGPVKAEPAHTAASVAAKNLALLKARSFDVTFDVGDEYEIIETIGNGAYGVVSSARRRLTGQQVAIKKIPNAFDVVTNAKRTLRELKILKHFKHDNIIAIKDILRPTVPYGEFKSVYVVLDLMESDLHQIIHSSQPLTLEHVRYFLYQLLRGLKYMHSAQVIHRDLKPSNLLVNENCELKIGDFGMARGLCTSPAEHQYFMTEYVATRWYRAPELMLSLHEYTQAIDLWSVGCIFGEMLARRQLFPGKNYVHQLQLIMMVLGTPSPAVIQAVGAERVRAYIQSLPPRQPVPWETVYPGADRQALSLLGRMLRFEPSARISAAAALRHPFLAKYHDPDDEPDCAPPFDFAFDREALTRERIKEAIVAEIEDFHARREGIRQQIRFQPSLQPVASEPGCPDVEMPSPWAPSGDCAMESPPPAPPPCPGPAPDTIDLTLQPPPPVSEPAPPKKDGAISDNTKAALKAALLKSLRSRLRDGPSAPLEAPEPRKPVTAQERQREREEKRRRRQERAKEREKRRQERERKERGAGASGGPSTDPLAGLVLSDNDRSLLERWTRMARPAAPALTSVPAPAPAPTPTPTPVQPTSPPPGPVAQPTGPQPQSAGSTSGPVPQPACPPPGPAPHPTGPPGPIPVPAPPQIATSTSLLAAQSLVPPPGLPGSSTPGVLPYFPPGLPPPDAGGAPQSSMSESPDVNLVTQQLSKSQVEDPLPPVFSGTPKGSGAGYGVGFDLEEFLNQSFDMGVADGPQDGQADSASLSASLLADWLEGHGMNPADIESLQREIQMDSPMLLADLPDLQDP
# [11] = liver-stage malaria parasite growth inhibition, primary screen, cell-based, HepG2, luciferase luminescence, HepG2 viability (AID 624349; in the data active means parasite load remaining mostly below about 12%, no sharp cut-off; inactive means mostly above about 10%;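 further: 100% = mean of DMSO negative control wells on the same plate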); conditions: P. berghei liver stage in HepG2, luciferase luminescence, concentration not given here; parasite load remaining: stronger effect = lower value; viability: measured here: HepG2 viability without parasites
# [12] = differential killing of epithelial or mesenchymal cells, primary screen, imaging, PC-3E GFP, TEM4-18 mCherry, co-culture (AID 1345086;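 active means compounds killing one labelled cell type while sparing the other, by normalised counts and ratio limits, not self-fluorescent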;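 on all read-outs here: cells exposed to compound for 72 h before imaging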;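 on red/green cell ratio (normalised): normalised mesenchymal count divided by normalised epithelial count so high means epithelial killing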); conditions: imaging cell counts, at 1 µM; for red/green cell ratio (normalised): actives lie on both sides
# [13] = test system: Aerobactin synthetase IucA (Klebsiella pneumoniae hvKP1); test: Biochemical IucA enzyme inhibition primary screen of the Spectrum library (AID 1346200; call rule not given here;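 further: 100% = wells without compound and 0% = wells lacking enzyme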); conditions: malachite green pyrophosphate, A620, at 8 µM, stronger effect = lower value
# [14] = sensitizers of A549 cells to miR-34 induction, primary screen, imaging, A549 dox-inducible miR-34, nuclei and caspase counts (AID 1347080); conditions: A549 miR-34 inducible, Hoechst nuclei count, 48 h
# [15] = molecular target: NAD(+) hydrolase SARM1 (Homo sapiens) (UniProt Q6SZW1); test: SARM1 TIR NADase inhibitors, cell lysate, NAD-Glo luminescence (AID 1508614;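 active means compound whose remaining NAD level is above about 45 nM, limit read from the data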); conditions: SAM-TIR HEK293T lysate NADase, at 1 µM, stronger effect = higher value
# Sequence of NAD(+) hydrolase SARM1 (Homo sapiens) (Q6SZW1 whole entry, looked up): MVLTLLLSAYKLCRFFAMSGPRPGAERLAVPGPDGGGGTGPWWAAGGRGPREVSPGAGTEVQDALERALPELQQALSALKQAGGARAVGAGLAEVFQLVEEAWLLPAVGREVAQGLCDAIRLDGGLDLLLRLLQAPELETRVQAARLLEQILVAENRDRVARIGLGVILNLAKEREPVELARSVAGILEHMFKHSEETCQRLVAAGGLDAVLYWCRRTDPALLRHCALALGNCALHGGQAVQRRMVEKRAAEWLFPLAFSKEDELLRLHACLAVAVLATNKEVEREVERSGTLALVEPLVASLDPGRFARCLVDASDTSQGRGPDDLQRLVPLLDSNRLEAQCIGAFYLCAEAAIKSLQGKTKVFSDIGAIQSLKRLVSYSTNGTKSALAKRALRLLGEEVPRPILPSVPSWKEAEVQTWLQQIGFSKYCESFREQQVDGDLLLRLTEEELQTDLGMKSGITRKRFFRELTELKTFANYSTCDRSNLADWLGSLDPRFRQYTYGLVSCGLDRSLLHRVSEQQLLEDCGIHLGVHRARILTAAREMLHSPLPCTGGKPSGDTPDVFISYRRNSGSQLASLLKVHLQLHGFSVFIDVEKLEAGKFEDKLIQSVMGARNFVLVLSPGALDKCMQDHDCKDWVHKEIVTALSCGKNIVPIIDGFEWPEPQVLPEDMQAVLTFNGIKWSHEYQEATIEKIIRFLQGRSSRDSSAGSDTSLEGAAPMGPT
# [16] = viability rescue of complex I mutant cybrids, primary screen, cell-based, galactose medium, ATP luminescence (AID 1645843;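 active means z-score of at least 1.8 in each of two replicates, scored against plate mean and spread of sample wells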;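 further: positive z means more ATP and so rescue of galactose-driven cybrid death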); conditions: complex I mutant cybrid cells, 72 h, stronger effect = higher value
# [17] = survival rescue of mitochondrial mutant cells in low glucose, primary screen, MELAS cybrids, Rieske KO mouse fibroblasts, CellTiter-Glo (AID 1508586;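 active means mean z-score across replicates of 1.96 or higher in either the MELAS or the Rieske mutant cell line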;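 further: z relative to plate mean and SD of compound and empty wells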)
# [18] = measured here: epithelial PC-3E GFP cell survival
# [19] = measured here: mesenchymal TEM4-18 mCherry cell survival
# [20] = measured here: relative caspase fold change +Dox/-Dox
# [21] = measured here: total cells with miR-34 induction, stronger effect = lower value
# [22] = measured here: total cells without miR-34 induction
structure (smiles),measurement,setting,value
Clc1ccc(C(c2ccc(Cl)cc2)C(Cl)(Cl)Cl)cc1,nuclear beta-catenin stimulation,[1]; at 10 µM,0.9% (inactive)
same,nuclear beta-catenin stimulation,"[1]; stimulation, at 2 µM",-0.7%
same,insulin secretion stimulation,[2],2.7% (inactive)
same,viability decrease,[3],94.4% (active)
same,tube area decrease,[4],18.6% (inactive)
same,GLP1 secretion stimulation,[5],2.8% (inactive)
same,inhibition of viability,[6],73.4% (active)
same,viability decrease (inhibition),[7],124% (active)
same,viability decrease (inhibition),[8],84.5% (active)
same,inhibition,[9],4.6% (inactive)
same,luciferase signal,[10],48 AU (inactive)
N#Cc1nn(-c2c(Cl)cc(C(F)(F)F)cc2Cl)c(N)c1S(=O)C(F)(F)F (stereo not drawn),parasite load remaining,[11],148% (inactive) and 35.4% (inactive)
same,viability,[11],82.8% and 121%
same,nuclear beta-catenin stimulation,[1]; at 10 µM,6.4% (inactive)
same,nuclear beta-catenin stimulation,"[1]; stimulation, at 2 µM",2.1%
same,insulin secretion stimulation,[2],0.5% (inactive)
same,viability decrease,[3],-53.1% (inactive)
same,tube area decrease,[4],9.4% (inactive)
same,GLP1 secretion stimulation,[5],-1.4% (inactive)
same,inhibition of viability,[6],17.3% (inactive)
same,viability decrease (inhibition),[7],42.7% (inactive)
same,viability decrease (inhibition),[8],6.4% (inactive)
same,red/green cell ratio (normalised),[12],0.9 (inactive)
same,normalised cell number,[12]; [18],1
same,normalised cell number,[12]; [19],0.9
same,activity remaining,[13],115% (inactive)
same,fold change,[14]; stronger effect = lower value,0.962 (inactive) and 0.928 (inactive)
same,fold change,[14]; [20],1.07 and 3.63
same,cell count,[14]; [21],4080 and 11800
same,cell count,[14]; [22],4240 and 12700
same,remaining NAD,[15],10 nM (inactive)
same,luciferase signal,[10],40 AU (inactive)
C[N+]1(CCC(C(N)=O)(c2ccccc2)c2ccccc2)CCCCC1,parasite load remaining,[11],104% (inactive)
same,viability,[11],70.3%
same,nuclear beta-catenin stimulation,[1]; at 10 µM,0.3% (inactive)
same,nuclear beta-catenin stimulation,"[1]; stimulation, at 2 µM",0.3%
same,insulin secretion stimulation,[2],0.55% (inactive)
same,viability decrease,[3],13.5% (inactive)
same,tube area decrease,[4],-8.4% (inactive)
same,GLP1 secretion stimulation,[5],1.2% (inactive)
same,inhibition of viability,[6],-21.6% (inactive)
same,viability decrease (inhibition),[7],-9.7% (inactive)
same,viability decrease (inhibition),[8],-24.2% (inactive)
same,fold change,[14]; stronger effect = lower value,0.846 (inactive)
same,fold change,[14]; [20],2.2
same,cell count,[14]; [21],8180
same,cell count,[14]; [22],9670
same,z-score,[16],0.675 (inactive)
CN1C(=O)COc2c(C(=O)NC3CN4CCC3CC4)cc(Cl)cc21 (stereo not drawn),parasite load remaining,[11],118% (inactive)
same,viability,[11],75.1%
same,nuclear beta-catenin stimulation,[1]; at 10 µM,3.8% (inactive)
same,nuclear beta-catenin stimulation,"[1]; stimulation, at 2 µM",3.8%
same,insulin secretion stimulation,[2],1.3% (inactive)
same,viability decrease,[3],-9.5% (inactive)
same,tube area decrease,[4],-0.8% (inactive)
same,GLP1 secretion stimulation,[5],0% (inactive)
same,inhibition of viability,[6],5.23% (inactive)
same,viability decrease (inhibition),[7],18.3% (inactive)
same,viability decrease (inhibition),[8],-7.8% (inactive)
same,fold change,[14]; stronger effect = lower value,0.858 (inactive)
same,fold change,[14]; [20],1.27
same,cell count,[14]; [21],8690
same,cell count,[14]; [22],10100
same,z-score,[16],0.255 (inactive)
CN(C)C(=O)Oc1cc(OC(=O)N(C)C)cc(C(O)CNC(C)(C)C)c1 (stereo not drawn),parasite load remaining,[11],140% (inactive) and 77.2% (inactive) and 45.2% (inactive)
same,viability,[11],97.8% and 75.7% and 103%
same,nuclear beta-catenin stimulation,[1]; at 10 µM,0.1% (inactive)
same,nuclear beta-catenin stimulation,"[1]; stimulation, at 2 µM",4.2%
same,insulin secretion stimulation,[2],0.9% (inactive)
same,viability decrease,[3],-5.7% (inactive)
same,tube area decrease,[4],-4% (inactive)
same,GLP1 secretion stimulation,[5],12.7% (inactive)
same,inhibition of viability,[6],-0.23% (inactive)
same,viability decrease (inhibition),[7],-17% (inactive)
same,viability decrease (inhibition),[8],-13% (inactive)
same,red/green cell ratio (normalised),[12],0.71 (inactive)
same,normalised cell number,[12]; [18],1.3
same,normalised cell number,[12]; [19],0.92
same,activity remaining,[13],118% (inactive)
same,fold change,[14]; stronger effect = lower value,0.804 (inactive) and 0.911 (inactive) and 0.913 (inactive)
same,fold change,[14]; [20],1.26 and 0.519 and 1.12
same,cell count,[14]; [21],8290 and 8600 and 10000
same,cell count,[14]; [22],10300 and 9440 and 11000
same,z-score,"[17]; MELAS cybrid survival, CellTiter-Glo 48 h, stronger effect = higher value",-0.119 (inactive) and 0.142 (inactive) and -0.358 (inactive)
same,z-score,"[17]; Rieske KO mouse fibroblast survival, CellTiter-Glo 72 h",-0.285 and -0.41 and -0.25
same,remaining NAD,[15],10 nM (inactive)
same,luciferase signal,[10],80 AU (inactive)
same,z-score,[16],0.805 (inactive)
